A-T KAP1 phos: potential ataxia-telangiectasia treatment | F2112 A-T fibroblasts, KAP-1 phosphorylation AlphaLISA; neocarzinostatin DNA damage 30 min before lysis | Potency, µM (highest dose often 57.5 µM), for inactives: at the highest dose activation, usual class: activators | 320,000 compounds, 0.19% hits | AID 485349; also: potency is read from the fitted curve at half-maximal effect; % of control where 0% means no effect; nearly all actives have a fitted effect of over 45% in size
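ATM-like activity read as KAP-1 phosphorylation via AlphaLISA donor/acceptor antibody pairs after lysis and 6 hr at 25C. Cells were ATM-null patient fibroblasts (F2112, hTERT), dosed 60 min, then exposed to the DSB inducer NCS for 30 min.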
Nrf2 block: Nrf2 pathway inhibition | A549 ARE-Fluc reporter, luciferase luminescence, 18-24 h | Potency, µM (highest dose often 46 µM), for inactives: at the highest dose activity change, negative = inhibition, most hits filed as inhibitors | 360,000 compounds, 2.1% hits; also: potency is read from the fitted curve at half-maximal effect; % is scaled to controls: 0 for no effect and ±100 for the full control effect; nearly all actives have a fitted effect of over 60% in size
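Nrf2 activity is the BugLite luminescence, read 15 min after reagent at room temperature, following CellTiter-Fluor cytotoxicity readout (30 min, 37C). Compound titrations were applied for 18-24 h to 5000 A549 ARE_Fluc cells/well in 5% FBS OPTI-MEM.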
CCT modulator: changes cytosolic chaperonin activity; purified chaperonin ATPase assay, HTRF ADP detection, 30 min; activity change, % (test concentration not listed), hits read low; 360,000 compounds, 0.3% hits; in the data active = activity change below about -30%; also: % is scaled to controls: 0 for no effect and ±100 for the full control effect
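We incubate TRiC, 40 or 20 nM final, with library compounds at 76 uM and 10 uM ATP for 30 min at 37 °C. ADP formed is detected with Transcreener HTRF reagents after 30 min at room temperature.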
TCR activator: T cell receptor activation. 330,000 tested, under 10 active. Potency, µM (top dose mostly 9.22 µM), inactives show top-dose activation of IL-2 secretion, hits mostly activators. primary human leukocytes, anti-CD3, IL-2 HTRF, 48 h; also: % of control where 0% means no effect
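IL-2 release read by HTRF sandwich (Eu cryptate donor, d2 acceptor, 665 nm emission) after 48 hr exposure of primary human leukocytes to compound together with anti-CD3 beads in the absence of co-stimulatory signals.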
Nrf2 ARE act: Nrf2 pathway activation | AREc32 ARE-luciferase reporter (MCF7-derived line), luminescence, 24 h | Potency, µM (top dose mostly 46.1 µM), without a hit: top-dose activation, usual class: activators | 410,000 compounds, 0.31% hits | AID 624171; also: potency is read from the fitted curve at half-maximal effect; % of control where 0% means no effect; nearly all actives have a fitted effect of over 65% in size
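ARE-driven firefly luciferase activity in AREc32 cells measured after a 24 hr compound exposure at 37 deg C, using Steady-Glo reagent and a 30 min room-temperature hold.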
A549 tox: counter-screen for Nrf2 inhibitors: cytotoxicity in A549 cells; A549 ARE-Fluc cells, CellTiter-Fluor viability, 18-24 h; 390,000 compounds, 0.16% hits; AID 504648; Potency, µM (top dose mostly 46 µM), for the others: at the top dose activity change, negative = cytotoxicity, most hits filed as inhibitors; also: potency is read from the fitted curve at half-maximal effect; % is scaled to controls: 0 for no effect and ±100 for the full control effect
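Cytotoxicity counterscreen: CellTiter-Fluor fluorescence was measured in A549 ARE_Fluc cells after 18-24 h of compound exposure in a concentration series. The subsequent BugLite luminescent read reports ARE-luciferase activity.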
* hit, by the source's call; ? = inconclusive; / = not tested or not shown; ! = not active in a repeat; [ ] = remark or other dose. A selection: hits, their analogues and other compounds. The true share with any hit is near 2.6%. Unless noted, calls follow the shape of the dose curve; as a rule, active = well fitted curve in the direction sought with a large enough effect; inconclusive = small, poorly fitted or top-dose-only effect, or another doubt; inactive = no such curve, though single readings can be large; an effect the other way counts as inactive or inconclusive.

SMILES | A-T KAP1 phos | Nrf2 block | CCT modulator | TCR activator | Nrf2 ARE act | A549 tox
O=C(O)c1cccc(-c2cccc(-c3nn4c(=O)cc(N5CCNCC5)nc4s3)c2)c1 | / | 5.4% | / | / | / | -7.9%
Cc1ccc(S(=O)(=O)N2CCOCC2)cc1NC(=O)COC(=O)c1ccccc1OCc1c(C)noc1C | 8.0% | -10.1% | 4.1 | -3.7%[46.1 µM] | 0.2% | 1.9%
CSc1nsc(SC)c1C(=O)Nc1ccc(C(C)(C)C)cc1 | 12.6% | ? | 1.7 | 10.4% | 11.2µM* | 5.6%
Cc1ccc(C(=O)NCCC2=CCCCC2)cc1S(=O)(=O)N1CCCCC1 | 4.3% | 23.1µM* | 1.7 | 2.2% | 7.5% | ?
COc1ccc(N=c2cc(-c3ccc(OC)cc3)oc3ccccc23)cc1 | 0.2% | 16.4µM* | 2.4 | -1.5%[46.1 µM] | 6.8% | ?
O=c1oc2ccc3ccccc3c2cc1-c1nc2c(s1)CCc1ccccc1-2 | / | 1.6% | / | / | / | 10.1%
COC(=O)c1cc2sc(Cl)cc2n1Cc1cc(C)ccc1C | / | 3.5% | / | / | -1.0% | 4.3%
COC(=O)c1ccc2c(c1)N(Cc1cc(C)ccc1C)C(=O)c1ccccc1S2=O (stereo not given) | 6.9% | / | / | / | / | /
CC(=O)Oc1cccc2c1C(=O)c1c(OC(C)=O)cc(C(=O)O)cc1C2=O | -31.7% | ? | 0.8 | 1.9% | -0.2% | 20.6µM*
O=C(NCc1ccc(F)cc1)n1c(-c2ccccc2)c(P(=S)(c2ccccc2)c2ccccc2)c2ccccc21 | / | ? | / | / | / | -15.7%
Cc1cn(C2OC(COC(=O)c3ccccc3)C(O)C2O)c(=O)[nH]c1=O (stereo not given) | 13.4% | 9.2% | -31.9* | / | 0.1% | 6.4%
O=C(NCCCn1ccnc1)c1cc2nc(-c3ccc(Br)cc3)cc(C(F)(F)F)n2n1 | -1.6% | 20.6µM* | 1.5 | -4.7%[46.1 µM] | 1.9% | ?
Cc1ccc(S(=O)(=O)N2CCOCC2)cc1NC(=O)CSc1nnc2cc(C)c3ccccc3n12 | 0.8% | ? | -29.3 | 1.8%[46.1 µM] | 4.8% | -0.3%
CCn1c(=N)n(CC(=O)c2ccc(Cl)c(Cl)c2)c2ccccc21 | 28.2µM* | ? | 0.0 | 1.4% | 11.7% | -6.9%
CN(C)c1ccc(C(CNC(=O)c2ccc(C(C)(C)C)cc2)N2CCOCC2)cc1 (stereo not given) | / | / | / | / | 11.5% | -18.3%
COc1ccccc1NC(=O)N(Cc1ccco1)Cc1cc2ccc(C)c(C)c2[nH]c1=O | -6.5% | ? | 0.9 | -2.0% | 2.6% | ?
CCOC(=O)Nc1ccc2c(CNC(C)c3ccccc3OC)cc(=O)oc2c1 (stereo not given) | 11.9% | 13µM* | -3.1 | -5.0% | 4.0% | ?
CCNC(=O)C1(C)CCN(Cc2ccccc2C#N)C1 (stereo not given) | / | / | -1.8 | / | -0.6%[9.22 µM] | /
COc1ccc(-c2csc(N3CCN(C(=O)c4ccccc4)CC3)n2)cc1 | / | 13µM* | 0.2 | -2.4%[46.1 µM] | 0.0% | -24.9%
CCOC(=O)c1c(-c2ccccc2)csc1NC(=O)c1nc(S(=O)(=O)CC)ncc1Cl | / | 17.5% | / | / | 0.1% | -27.8%
CCCCn1c2c(c(=N)c3ccccc31)CCC2 | ? | -25.5% | -0.6 | 1.7% | 0.1% | 4.8%
CC[C@]12c3[nH]c4ccc(Cl)cc4c3CCN1C(=O)[C@@H](CC(=O)NCC13CC4CC(CC(C4)C1)C3)C[C@@H]2C(=O)N1CCN(C(=O)C2CC2)CC1 | -16.0% | 23.1µM* | -2.5 | 0.7%[46.1 µM] | -1.4% | -28.9%
CC(=O)c1c(C)[nH]c(C(=O)CSc2ncnc3sc(-c4ccccc4)cc23)c1C | 0.6% | 5.17µM* | -1.7 | -2.5%[46.1 µM] | 0.2%[9.22 µM] | -7.3%
COc1cc(OC)cc(-c2nnc(NC(=O)CCS(=O)(=O)c3ccccc3)o2)c1 | 16.6% | -4.9% | -0.2 | 3.8% | 9.2% | -3.5%
Clc1ccc(-c2nnc(-c3cccc4ccccc34)o2)cc1Cl | 15.8µM* | 20.1% | 0.8 | 3.2% | 8.4% | 2.7%
SMILES | A-T KAP1 phos | Nrf2 block | CCT modulator | TCR activator | Nrf2 ARE act | A549 tox
CCN(CC)CCn1nc2c3c(cccc3c1=O)-c1ccccc1-2 | 10.1% | ? | -2.9 | -3.2% | -1.7% | 13µM*
CCOc1ccc(N2CC(c3nc4ccccc4n3CCOc3ccc(CC)cc3)CC2=O)cc1 (stereo not given) | / | 13.7% | / | / | -1.2% | 2.7%
COC(=O)c1ccc2nc(-c3ccco3)c(Cc3ccc(OC)cc3C)n2c1 | / | / | -0.5 | / | 11.2µM* | /
Cc1ccc(C)c(N2CCN(C(=O)c3ccc4c(=O)n(CCc5ccccc5)c(=O)[nH]c4c3)CC2)c1 | / | -10.1%[9.27 µM] | / | / | -0.7% | 1.3%
O=[N+]([O-])c1ccccc1N/N=C\c1ccccc1Cl | -0.1% | ? | -0.1 | 3.6% | 10µM* | -2.3%
CCc1ccc2oc(C(=O)NCc3ccccc3)cc(=O)c2c1 | / | 8.9% | / | / | 1.4% | 0.0%
COc1ccccc1NC(=O)CNC(=O)c1ccccc1 | -6.3% | / | -0.1 | -6.4% | -0.9% | -4.8%
O=C(Oc1ccc(C(=S)N2CCOCC2)cc1)c1cccc(Cl)c1 | -9.8% | -9.5% | -63.3* | / | 0.6% | -9.0%
CN(C)S(=O)(=O)c1ccc(NC(=O)N2CCN(c3cccc(C(F)(F)F)c3)CC2)cc1 | -14.1% | 23.1µM* | 1.3 | -5.8% | -0.5% | ?
COc1ccc(Cl)cc1NC(=O)c1noc(C)c1[N+](=O)[O-] | 6.7% | 16.0% | -0.5 | 7.4% | ? | -0.6%
CC(C)(C)c1ccc(S(=O)(=O)N2CCN(c3nc(-c4cccs4)nc4ccccc34)CC2)cc1 | / | -7.7% | / | / | / | 9.6%
O=C(CC(Sc1ccc(Br)cc1)C(=O)O)c1ccc(F)cc1 (stereo not given) | -15.8% | ? | -0.2 | 4.4% | ? | 2.7%
C[C@@H]1NS(=O)(=O)[C@H]2C[C@@H]3C=C[C@]2(O3)[C@H]1OC(=O)c1ccc(C(C)(C)C)cc1 | 17.0% | -13.6% | -5.1 | -1.0% | -0.3% | 4.7%
O=C(CC(Sc1ccccc1)c1cccs1)c1ccco1 (stereo not given) | -5.0% | 9.6% | -4.4 | / | 17.8µM* | -3.6%
O=C(C1CCC1)N1CCc2cc(S(=O)(=O)Nc3ccc4c(c3)OCCO4)ccc21 | 2.8% | ? | 0.1 | -19.0% | -0.2% | -13.6%
O=C(Nc1cc(Cl)cc(Cl)c1)c1cc(S(=O)(=O)N2CCc3ccccc3C2)ccc1F | / | / | / | / | 0.6% | -8.6%
O=C(CNC(=O)c1ccccc1)OC(C(=O)Nc1ccc2c(c1)OCO2)c1ccccc1 (stereo not given) | / | 1.0% | / | / | / | -2.8%
CCOC(=O)c1cnc2ccc(C)cc2c1N(C)Cc1ccccc1 | 22.4µM* | ? | 1.8 | -6.4% | 6.1% | 5.5%
CCc1cccc(CC)c1NC(=O)c1cc(S(=O)(=O)N2CCc3ccccc32)cn1C | / | 23.1µM* | / | / | -1.2% | -19.4%

From PubChem
